{
  "source": "ChEMBL document CHEMBL4513216",
  "about": "“Probing the Open Global Health Chemical Diversity Library for Multistage-Active Starting Points for Next-Generation Antimalarials” (ACS Infect Dis, 2020)",
  "note": "About 8,600 (12%) of roughly 69,000 compounds showed an effect of 50% or more. The list comes from a sample in which strong results are over-represented; it also holds similar structures and randomly drawn compounds.",
  "data": [
    {"system": "Plasmodium berghei", "assay": "Screen against P. berghei liver stage (PbLuc), transformed with Luciferase, at 10uM", "assay_type": "functional, HepG2", "details": "tested at 10 uM", "units": {"INHIBITION": "%"}, "values": [
      {"smiles": "COc1cccc(CC(=O)N2CCCC(c3n[nH]c4nccnc34)C2)c1", "note": "(stereo not given)", "INHIBITION": 2.71},
      {"smiles": "COCCNC(=O)Nc1ccc(-c2nc(C(C)C)no2)cc1", "INHIBITION": -36.4},
      {"smiles": "CN1CCOCC2(CCCN(C(=O)c3ccccc3F)C2)C1", "note": "(stereo not given)", "INHIBITION": 34.6},
      {"smiles": "COc1ccc(OCc2nc(C(=O)N3CCCNC(=O)C3)co2)cc1", "INHIBITION": 53.6},
      {"smiles": "Cc1cnc(CCNC(=O)C2CN(C(=O)Cc3ccc(F)cc3)C2)s1", "INHIBITION": -3.15},
      {"smiles": "CC(=O)N1CCN(C(=O)C2SCCc3sccc32)CC1", "note": "(stereo not given)", "INHIBITION": 8.47},
      {"smiles": "COCCOCC(=O)N1C[C@@H]2CC[C@H](Oc3ccccc3Cl)[C@@H]2C1", "INHIBITION": 40},
      {"smiles": "CN(C)C(=O)Cn1cc(C(=O)N2CCCc3cccc(F)c32)nn1", "INHIBITION": 28.6},
      {"smiles": "CO[C@H]1CN(C(=O)c2ccc(-c3ccccc3)[nH]2)CC[C@H]1N", "INHIBITION": -22.4},
      {"smiles": "Cc1nc(-c2ccsc2)ccc1C(=O)NCCN1CCN(C)CC1", "INHIBITION": 18.515},
      {"smiles": "COc1cc(N2CC[C@H](O)[C@@H]2Cc2cnn(C)c2)ncn1", "INHIBITION": 22.7},
      {"smiles": "Cc1nc(C)n(CC2CN(CCCOc3ccc(F)cc3)CCO2)n1", "note": "(stereo not given)", "INHIBITION": 25.6},
      {"smiles": "CC(C)N(C)Cc1cnc2n1CCN(CCc1ccccc1)C2", "INHIBITION": 8.47},
      {"smiles": "CC(=O)NCCNC(=O)CN1CCCCC1Cn1cncn1", "note": "(stereo not given)", "INHIBITION": -15.5},
      {"smiles": "CC1(c2ccccc2)CCCN(Cc2nnc(-c3cccnc3)o2)C1", "note": "(stereo not given)", "INHIBITION": 5.91},
      {"smiles": "CN(C)C(=O)COCc1cncc2c1CCN(Cc1ccccn1)C2", "INHIBITION": -11},
      {"smiles": "COc1ccc(CS(=O)(=O)CC(=O)NCC2CC2)cc1F", "INHIBITION": 19},
      {"smiles": "Cc1cc(C)n(CC2CCN(CC(O)COc3ccccc3)CC2)n1", "note": "(stereo not given)", "INHIBITION": 26.8},
      {"smiles": "CCNc1ccnc(N2Cc3cnn(Cc4ccc(F)cc4)c3C2)n1", "INHIBITION": 78.4},
      {"smiles": "CC(C)n1cc(C(=O)NCCCn2ccnc2)c2n[nH]c(=O)c-2c1", "INHIBITION": -7.57},
      {"smiles": "CC(C)c1noc(CCNC(=O)NCC2Cc3ccccc3O2)n1", "note": "(stereo not given)", "INHIBITION": -34.8},
      {"smiles": "Fc1ccc(F)c(CN2CCC(c3cc4ncccc4cn3)CC2)c1", "INHIBITION": 63.8},
      {"smiles": "O=C1NCCCCC1SCc1coc(-c2ccc(F)cc2)n1", "note": "(stereo not given)", "INHIBITION": 82.7},
      {"smiles": "Cc1nnc(CN2CCN(Cc3nccn3C)CC2)n1C", "INHIBITION": 59.3},
      {"smiles": "FC1(F)CCN(Cc2ccccn2)CC12CCN(c1cnccn1)C2", "note": "(stereo not given)", "INHIBITION": 34},
      {"smiles": "Cc1nccc(N[C@H]2CN(CCC(=O)NC3CCCC3)C[C@@H]2C2CC2)n1", "INHIBITION": 26.5},
      {"smiles": "CCN(C)c1ncnc2c1CCN(C(=O)Cc1ccccn1)CC2", "INHIBITION": 34.4},
      {"smiles": "CN(C)C(=O)N1CCN(Cc2ccccc2)[C@@H]2CS(=O)(=O)C[C@@H]21", "INHIBITION": -33.2},
      {"smiles": "O=C1CC(NS(=O)(=O)c2ccc(Br)cc2)CN1", "note": "(stereo not given)", "INHIBITION": 53.7},
      {"smiles": "COc1ccc(Cl)cc1C(=O)NC(CC(=O)O)c1cccs1", "note": "(stereo not given)", "INHIBITION": 29.7}
    ]}
  ]
}
